This is one part of a sample in which hits are shown more often than they occur.
Tgondii IFNg – T. gondii growth inhibition with IFN-gamma, primary screen, cell-based. AID 1259416, 2018. 69,000 tested, 3.8% active. Toxoplasma gondii growth in IFN-gamma-treated host cells; stronger effect = lower value. activity change, negative = inhibition, % (concentration not given with the values); in the data active = activity change below about -70%, passing the limit was not always enough;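 note: host cells are HeLa cells infected with Toxoplasma gondii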
* hit, by the source's call; i = inactive; ! = not active in a repeat.

SMILES | Tgondii IFNg
CO[C@@H]1CC[C@@H]2[C@H]1OCCN2C(=O)Cc1ccc2c(c1)OCO2 | 27
CC(c1cnn(-c2ccccc2)c1)n1ccnc1-c1cnc(N(C)C)nc1 (centres undefined) | 4
NC(=O)c1csc(-c2ccc(F)cc2F)n1 | -107*
NC(=O)c1c(F)cccc1-c1cc(NCc2cccnc2)nc2[nH]ccc12 | 24
COc1ccccc1-c1nc(CN(c2ccccc2OC)S(=O)(=O)c2ccccc2C)c(C)o1 | -55
COc1cccc(-n2c(=O)c(C(=O)NC3CCCCC3)c(O)c3cccnc32)c1 | -63
COc1ccc(CNC(=O)Cn2c(N)nc(C)c(C)c2=O)cc1 | -29
CCn1c(=O)c(-c2nc(-c3ccccc3OC)no2)c(O)c2ccccc21 | 57
COc1ccc2c(C)nc(N3CCCC(C(=O)NC4C5CC6CC4CC(O)(C6)C5)C3)nc2c1 (centres undefined) | 2
CC[C@@]1(O)C(=O)OCc2c1cc1n(c2=O)Cc2cc3c([N+](=O)[O-])cccc3nc2-1 | -80*
COc1ncc(C(=O)N2CCOC(c3ccc(Cl)c(Cl)c3)C2)cn1 (centres undefined) | -15
Cc1nc2nnc3ccc(C(=O)N(C)Cc4ccccn4)cc3c2n1Cc1ccccc1 | -109*
COc1ccc(CC(=O)Nc2ccc(-c3nc(-c4cc(C)ccc4C)co3)cc2)cc1 | -11
Cc1cccc(-c2nnc(-c3nc(NCCc4cnc[nH]4)c4ccccc4n3)o2)c1 | 121
CCn1c(SCC(=O)c2c(C)n(C)c3ccccc23)nc(=O)c2c(C(=O)OC)cc(C3CC3)nc21 | 44
COc1ccc(-c2nnc3n2C2(CCCC2)Cc2cc(OC)c(OC)cc2-3)cc1 | -11
CCCN(c1ccc(F)cc1)c1nc(C(=O)OCC)nc2ccccc12 | -49
Cc1cccc(CN(Cc2ccccc2)C(=O)c2ccc3nc(C(F)(F)F)[nH]c3c2)n1 | 5
CCn1c(C)nc2cc(NC(=O)c3nonc3C)ccc21 | 54
CC12CCC3c4ccc(O)cc4C=CC3C1CCC2=O (centres undefined) | -88*
COc1cc(N2CC[C@@H]3[C@H]2CCN3Cc2cccnc2OC)ncn1 | -2
Cc1ncc(-c2ccccn2)c(CN(C)C(=O)Cc2sc(C)nc2C)n1 | 163
OCCN1CCC(Cn2ccnc2C2CC=CCC2)CC1 (centres undefined) | -3
Cc1ncsc1CCN(C)c1nc(-c2cccnc2)nc2c1cnn2C | -35
CCc1nc(C)c(C(=O)N(C)Cc2snnc2C)o1 | -27
SMILES | Tgondii IFNg
CCN1c2ccc(F)cc2C(=O)NC12CCN(C(=O)c1ccc3c(c1)OCO3)CC2 | 30
COCC(=O)N1CCC2O[C@@H](COCc3ccncc3)CCC21 (some centres undefined) | 4
c1ccc(-c2nc3ccccc3[nH]2)cc1 | 167
O=c1[nH]c2cc3c(cc2cc1CN(CCO)Cc1nnnn1Cc1ccccc1)OCCO3 | -82*
CC1CCCCN1CCNC(=O)c1csc(-c2ccc(N3CCCC3)nc2)n1 (centres undefined) | -46
CCN1C(=O)CCc2cc(NC(=O)c3ccc(C(C)C)cc3)ccc21 | -105*
COc1ccc(-c2nc(CC(=O)Nc3cc(Cl)ccc3C)no2)cc1 | 30
O=C(NC1CCOCC1)c1ccc(-c2cc(-c3cn[nH]c3-c3ccccn3)ccn2)cc1 | -37
CN1CCN(c2ccc3ccc(C(=O)Nc4cccc(F)c4)cn23)CC1 | -1
COC1CCCC(C(=O)N2CCC3(CC2)C(=O)Nc2ccc(-c4ccc(C(C)=O)cc4)cc23)C1 (centres undefined) | -86*
O=C(c1sc2cc(Cl)ccc2c1Cl)N1c2ccccc2Sc2ccccc21 | -80*
Cc1cc(I)ccc1Nc1c(C(=O)NOCC2CC2)cc(F)c(F)c1F | -82*
COc1ccc(-c2nc(CCNC(=O)c3ccccc3)cs2)cc1 | i
COC(=O)c1cccc(-n2nnnc2SCC(=O)Nc2ccc(F)cc2)c1 | -1
COc1ccc(CCNc2ncnc3c2cnn3-c2cccc(C)c2)cc1OC | -4
Cc1oc(-c2ccccc2)nc1Cn1nnc(C(=O)Nc2ccccc2)c1C | -64
Cc1ccc(-c2ccccc2NC(=O)CS(=O)CC(=O)Nc2ccc(C)c(Cl)c2)o1 (centres undefined) | 33
COc1ccccc1-n1cc(C(=O)N2CCCn3nc(C)cc3C2)cn1 | 16
CC(C)Oc1ccc(NC(=O)c2cc(-c3cnc(-c4cccnc4)nc3)cn2C)cc1 | -17
COc1ccc2c(c1)CC/C2=N/OC(=O)c1cc(SC)ccc1Cl | -91*
CCc1ncnc2c1CCN(C(=O)NC1CCCC1)CC2 | 1
Cc1ccc(Nc2nc(C(=O)Nc3ccc4c(c3)OCCO4)nc3ccccc23)cc1 | -56
CCOC(=O)c1cc(-c2nc(-c3ccccc3)cs2)c(C)nc1C(F)(F)F | -36
CCC(CO)N(Cc1ccco1)C(=O)c1cccn1C (centres undefined) | -1
CCCNC(=O)N(C)C[C@@H]1Oc2cc(C#C[C@@H](C)O)ccc2S(=O)(=O)N([C@H](C)CO)C[C@H]1C | -38
SMILES | Tgondii IFNg
C=C(C)Cn1nc(C)c(CN(C)CCN2CCCCC2)c1C | 25
COc1ccc(-c2ccc(C(C)O)cc2)c2cccnc12 (centres undefined) | -3
Cc1ccc2[nH]c(=O)c(-c3nc(-c4ccc(C)c(C)c4)no3)c(O)c2c1 | -29
CC(C)Cn1cncc1CNc1nc(-c2ccncc2)nc2c1CNC2 | 13
CC(=O)N1CCCC2(CN(Cc3ccco3)CCO2)C1 (centres undefined) | 19
COc1ccc(NC(=O)CSc2nc(N)c(C(=O)Nc3ccc(OC)cc3)s2)cc1 | 103
CN(Cc1nc2ccccc2n1C)C(=O)c1ncn[nH]1 | 10
Cc1cccc(CN2C[C@H]3[C@H](C(=O)Nc4ccccc4)CCS(=O)(=O)[C@H]3C2)c1 | -115*
CCOc1ncccc1-c1ccc(Cn2ccnc2)cn1 | 3
COc1ccc(-c2nc3c(s2)CN(C(=O)Nc2cc(C)cc(C)c2)CC3)cc1 | -31
Nc1nnc(SCc2ccccn2)s1 | 5
Cc1ccccc1C(=O)N1CCN(S(=O)(=O)c2cc3c4c(c2)CCC(=O)N4CCC3)CC1 | 1
CCSc1nc2c(c(=O)n1C)C1(CCCCC1)Cc1ccccc1-2 | -73*
CN(C)Cc1ccc(S(=O)(=O)n2ccc(/C=C/C(=O)NO)c2)cc1 | -81*
COc1ccc(C2c3[nH]c4ccccc4c3CCN2C(=O)c2ccc(Br)cc2)cc1 (centres undefined) | -89*
O=C(Nc1ccc2c(c1)Cc1ccccc1-2)c1cccc2ccccc12 | -3
Cn1c(CNC(=O)C2CCC2)nc2c1CN(S(=O)(=O)Cc1ccc(Cl)cc1)CC2 | 57
CCNC(=O)c1cccc(-c2ccccc2CO)c1 | -44
O=C(c1ccco1)N1Cc2nccn2CC(COc2cccnc2)C1 (centres undefined) | 0
CCOc1ccc(N(Cc2nc(-c3ccc(C)cc3)oc2C)S(=O)(=O)c2ccccc2)cc1 | 15
C[C@H](CO)N1C[C@H](C)[C@H](CN(C)C(=O)[C@@H](Cc2ccccc2)N(C)C)OCc2ccccc2-c2c(n(C)c3ccccc23)C1=O | -72*
CCn1c(-c2cc(NC(=O)c3cncc(Br)c3)n[nH]2)cc2ccc(OC)cc21 | -85*
COCCN1C(=O)CCc2cc(NC(=O)c3ccc4c(c3)OCO4)ccc21 | -39

Screening data (PubChem)
